From PubChem BioAssay AID1851 (National Center for Advancing Translational Sciences (NCATS), 2009)
About 5,800 (36%) of roughly 16,000 compounds were called active. Not shown: some 23% with an inconclusive outcome. This is one part of the list. A number with no mark means an inactive call. Calls come from the whole dose curve; as a rule, active = well fitted curve in the direction sought with a large enough effect; inconclusive = small, poorly fitted or top-dose-only effect, or effect the other way; inactive = no such curve, though single readings can be large or run the other way.

target: Cytochrome P450 2C19 (Homo sapiens) (UniProt P33261); experiment: Cytochrome panel assay with activity outcomes; conditions: recombinant CYP, pro-luciferin dealkylation, luminescence, p450-cyp2c19; series mostly up to 57.1 µM
Sequence (P33261 whole entry, looked up): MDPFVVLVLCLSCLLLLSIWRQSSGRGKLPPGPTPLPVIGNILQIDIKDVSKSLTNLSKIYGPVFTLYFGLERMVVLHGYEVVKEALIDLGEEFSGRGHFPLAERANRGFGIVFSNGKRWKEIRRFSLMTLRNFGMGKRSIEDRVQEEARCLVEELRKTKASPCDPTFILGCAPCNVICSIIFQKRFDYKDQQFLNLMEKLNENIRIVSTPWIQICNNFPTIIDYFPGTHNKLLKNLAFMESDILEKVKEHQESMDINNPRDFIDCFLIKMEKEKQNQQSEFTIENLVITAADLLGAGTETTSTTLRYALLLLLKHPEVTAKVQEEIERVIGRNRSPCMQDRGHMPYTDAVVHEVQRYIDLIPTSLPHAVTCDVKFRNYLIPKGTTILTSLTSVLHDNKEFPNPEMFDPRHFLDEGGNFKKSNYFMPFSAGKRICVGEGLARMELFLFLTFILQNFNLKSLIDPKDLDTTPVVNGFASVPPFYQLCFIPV
% is set by controls: 0 for no effect and ±100 for the full control effect.

| Compound | AC50 | activity, negative = inhibition |
| --- | --- | --- |
| COc1cccc(C2=NOC(C(=O)Nc3cccnc3)C2)c1 (stereo unspecified) | 10 µM (active) | – |
| O=C(N/N=C/c1ccco1)c1ccc(Br)o1 | inactive | – |
| O=[N+]([O-])c1cc(Cc2cc([N+](=O)[O-])c3cccnc3c2O)c(O)c2ncccc12 | 2.51 µM (active) | – |
| O=C(CCN1C(=O)c2cccc3cccc(c23)C1=O)N1CCN(Cc2ccc3c(c2)OCO3)CC1 | 1.58 µM (active) | – |
| c1cncc(CNc2ncncc2-c2ccc3c(c2)OCO3)c1 | 0.2 µM (active) | – |
| CC(=O)Nc1ccc(NC2=Nc3ccccc3N3C2=Nc2c(c(C)nn2-c2ccccc2)C3c2ccccc2)cc1 (stereo unspecified) | 2 µM (active) | – |
| C/C(=C\C(=O)c1ccc(Br)cc1)NCc1ccc2c(c1)OCO2 | 8.91 µM (active) | – |
| COc1ccc2c(c1)CCC1[C@@H]2CCC2(C)[C@@H](NCCCCCCN3C(=O)C=CC3=O)CC[C@@H]12 (stereo partly specified) | inactive | – |
| Cc1ccc(C(=O)NC(=S)Nc2ccc(S(=O)(=O)N3CCN(C)CC3)cc2)cc1 | 15.8 µM (active) | – |
| Cc1cc(C)cc(C(=N)c2ccccc2Cc2cccc3ccccc23)c1 | 1.58 µM (active) | – |
| CCN1CCCC1CNC(=O)CCNC(=O)c1cc(OC)c(OC)c(OC)c1 (stereo unspecified) | inactive | – |
| COc1cccc(Cn2c(=O)c(-c3ccccc3)nc3cnc(N(C)C)nc32)c1 | inactive | – |
| COc1ccc(-c2coc3cc4oc(=O)cc(C)c4cc23)cc1F | 3.55 µM (active) | – |
| CCOc1cc(CNCCO)c(Cl)cc1OCC(=O)NCCc1ccccc1 | 4.47 µM (active) | – |
| C/C(C[n+]1ccccc1)=N\N=C(N)N | – | 40.3% [at 11.4 µM] |
| O=C(c1ccccc1NS(=O)(=O)c1cccc([N+](=O)[O-])c1)N1CCOCC1 | inactive | – |
| CO/N=C/c1ccc(N2CCN(C(=O)c3ccc(Cl)cc3Cl)CC2)c([N+](=O)[O-])c1 | 5.01 µM (active) | – |
| COc1ccc(CCNC(=O)COc2ccc(S(=O)(=O)NC3CCCCC3)cc2Cl)cc1 | 7.94 µM (active) | – |
| C/C(CCC(=O)OC[C@@H]1O[C@H](C#Cc2ccccc2)C=C[C@@H]1Oc1ccc(C)cc1)=N/OC[C@@H](C)[C@H](OCc1ccccc1)C(C)C | – | -30.1% [at 11.4 µM] |
| Cc1ccccc1[C@@H](OCCN(C)C)c1ccccc1 | inactive | – |
| CN(C)CCC=C1c2ccccc2C=Cc2ccccc21 | inactive | – |
| NC[C@@H]1O[C@H](C23CC4CC(CC(C4)C2)C3)Cc2c1ccc(O)c2O | inactive | – |
| CN(C)CCCNc1ncnc2nc[nH]c12 | – | 19.7% [at 11.4 µM] |
| Cc1cc(=O)c2c(O)c(O)ccc2o1 | inactive | – |
| C=CCn1c(Cc2c[nH]c3ccccc23)nnc1SCC(=O)NCc1ccccc1 | 25.1 µM (active) | – |
| COCCn1c(=O)c(-c2cc(F)cc(F)c2)nc2cnc(N3CCOCC3)nc21 | inactive | – |
